Results as given in PubChem BioAssay (NCATS).
Where “and” joins values, the source holds several entries; their conditions need not be identical. Identical values can stand only once. Results filed as inconclusive are left out. Where a call stands in place of a potency, no number is given. Calls of active or inactive are those of the source. Unless noted, the call rests on the fitted dose curve.

Assays:
[1] = Primary qHTS for Huh7 cytotoxicity: counterscreen for inhibitors of MERS-S pseudotyped particle cell entry (AID 1479147); settings: outcome: dose series up to 57.1 µM unless noted
[2] = Primary qHTS for inhibitors of MERS-S pseudo-typed particle cell entry (AID 1479149); further: nearly all actives have a fitted effect of over 60% in size
[3] = Primary qHTS for Vero E6 cytotoxicity: counterscreen for inhibitors of SARS-S pseudo-typed particle cell entry (AID 1479150); settings: outcome: dose series up to 57.1 µM unless noted
[4] = Cytotoxicity counterscreen for inhibitors of SARS-CoV-2 cell entry (AID 1645845); further: nearly all actives have a fitted effect of over 50% in size
Outline: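 ATP-content luminescence (ATPLite 1step, 15 min RT) read after 48 h compound exposure of Expi293F cells stably expressing human ACE2; normalized to cells-only wells and media-only wells.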

[5] = Primary qHTS to identify inhibitors of SARS-CoV-2 cell entry (AID 1645846); settings: activity change, negative = inhibition: at 57.1 µM (top of the series) unless noted; further: nearly all actives have a fitted effect of over 45% in size
Outline: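 Using luciferase-reporting pseudoviruses carrying Wuhan-Hu-1 spike, the screen tracks entry into stably ACE2-expressing cells over 48 hr. Activity is expressed relative to spike particles versus particles lacking any fusion protein.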

CRL-7250 = normal cell line; test: qHTS assay to identify novel small-molecules to repurpose for Merkel cell carcinoma treatment (AID 1296009; active means well fitted inhibition curve with a large enough effect; further: nearly all actives have a fitted effect of over 60% in size); settings: MCC and control cell lines, CellTiter-Glo viability, 72 h; series mostly up to 92 µM
Outline: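 Cell viability, measured as CellTiter-Glo luminescence, was normalized between DMSO and no-cell wells. The cells had been exposed to 8- or 11-point compound dilutions for 72 hr at 37 degree celsius.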

[6] = qHTS for Inhibitors of the Functional Ribonucleoprotein Complex (vRNP) of Lassa (LASV) Arenavirus: Viability assay - alamar blue signal for LASV Primary Screen (AID 1347083; calls by dose curve; tested in HEK293 reporter line; further: potency means the concentration at half of the fitted maximal effect; nearly all actives have a fitted effect of over 80% in size)
[7] = qHTS for Inhibitors of the Functional Ribonucleoprotein Complex (vRNP) of Lymphocytic Choriomeningitis Arenaviruses (LCMV): Viability assay - alamar blue signal for LCMV Primary Screen (AID 1347085; calls by dose curve; tested in HEK293 reporter line; further: nearly all actives have a fitted effect of over 80% in size; further: potency means the concentration at half of the fitted maximal effect)
[8] = biological target: Nucleoprotein (Lymphocytic choriomeningitis virus (strain Armstrong)) (UniProt P09992); test: qHTS for Inhibitors of the Functional Ribonucleoprotein Complex (vRNP) of Lymphocytic Choriomeningitis Arenaviruses (LCMV): LCMV Primary Screen - GLuc reporter signal (AID 1347086); further: nearly all actives have a fitted effect of over 70% in size; further: potency means the concentration at half of the fitted maximal effect
[9] = Primary qHTS for inhibitors of SARS-S pseudo-typed particle cell entry (AID 1479145); further: nearly all actives have a fitted effect of over 45% in size
[10] = Confirmatory qHTS for activators (rescue) of SARS-CoV-2 Cytopathic Effect (CPE) (AID 1508606); further: potency means the concentration at half of the fitted maximal effect; nearly all actives have a fitted effect of over 70% in size

Nucleoprotein (Lymphocytic choriomeningitis virus (strain Armstrong)), sequence (P09992 whole entry, looked up): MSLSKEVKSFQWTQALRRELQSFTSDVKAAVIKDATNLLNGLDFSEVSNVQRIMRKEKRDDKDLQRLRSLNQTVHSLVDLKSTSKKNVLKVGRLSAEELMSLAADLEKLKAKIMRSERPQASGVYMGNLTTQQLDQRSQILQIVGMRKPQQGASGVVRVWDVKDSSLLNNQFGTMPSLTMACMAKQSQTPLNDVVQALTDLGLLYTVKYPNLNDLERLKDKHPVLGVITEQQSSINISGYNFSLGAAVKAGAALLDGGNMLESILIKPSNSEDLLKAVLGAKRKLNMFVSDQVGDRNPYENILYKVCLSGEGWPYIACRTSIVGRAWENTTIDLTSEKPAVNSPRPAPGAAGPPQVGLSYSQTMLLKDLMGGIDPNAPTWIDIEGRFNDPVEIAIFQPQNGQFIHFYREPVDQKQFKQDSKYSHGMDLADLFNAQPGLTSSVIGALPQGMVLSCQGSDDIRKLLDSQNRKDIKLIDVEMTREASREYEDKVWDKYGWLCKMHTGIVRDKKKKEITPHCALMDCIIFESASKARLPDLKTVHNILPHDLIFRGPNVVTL

C[C@H](O)[C@H](O)[C@H]1CNc2nc(N)[nH]c(=O)c2N1
outcome [1]: inactive
Potency [2]: inactive
outcome [3]: inactive
Potency [4]: inactive
activity change, negative = inhibition [5]: -28%
Potency (CRL-7250): inactive

Nc1ncnc2ccccc12
Potency [6]: 15.3 µM (active)
Potency [7]: 12.2 µM (active)
Potency [8]: 24.3 µM (active)
Potency [4]: inactive
Potency (CRL-7250): inactive

CC(=O)OC(C)(C)/C=C/C(=O)[C@](C)(O)[C@H]1C(O)C[C@@]2(C)[C@@H]3CC=C4[C@@H](C=C(O[C@@H]5O[C@H](CO)[C@@H](O)[C@H](O)[C@H]5O)C(=O)C4(C)C)[C@]3(C)C(=O)C[C@]12C (some centres not stated)
Potency [9]: inactive
outcome [1]: inactive [at 15.3 µM]
Potency [2]: inactive
outcome [3]: inactive [at 15.3 µM]
Potency [4]: inactive
Potency (CRL-7250): inactive

CC(C)c1cnn2c(NCc3ccccc3)cc(NCCCCCCN)nc12
Potency [6]: 1.93 µM (active)
Potency [7]: 1.09 µM (active)
Potency [8]: 1.53 µM (active)
Potency [10]: 10 µM (active)
Potency (CRL-7250): inactive

C[C@]12CC[C@@H]3c4ccc(OC(=O)c5ccccc5)cc4CC[C@H]3[C@@H]1CC[C@@H]2O
Potency [9]: inactive
outcome [1]: inactive
outcome [3]: inactive
activity change, negative = inhibition [5]: -3.2%
Potency (CRL-7250): inactive

c1cc(OCCN2CCCCC2)cc(-c2n[nH]c3ccc(-c4ncn[nH]4)cc23)c1
Potency [7]: inactive
Potency [4]: inactive
Potency (CRL-7250): inactive

CCC(=O)NS(=O)(=O)c1ccc(-c2c(-c3ccccc3)noc2C)cc1
Potency [9]: inactive
outcome [1]: inactive
Potency [2]: inactive
outcome [3]: inactive
Potency [4]: inactive
activity change, negative = inhibition [5]: -22.2% and -23.1%
Potency (CRL-7250): inactive

O=C(Nc1ccccc1)Nc1ccc(-c2ccc(C(=O)[C@H]3CCC[C@H]3C(=O)O)cc2)cc1
Potency [7]: inactive
Potency (CRL-7250): inactive

CC(=O)O[C@]1(C(C)=O)CC[C@H]2[C@@H]3C=C(Cl)C4=CC(=O)[C@@H]5C[C@H]5[C@]4(C)[C@@H]3CC[C@@]21C
Potency [7]: 24.3 µM (active)
Potency (CRL-7250): inactive

NC(=O)c1ccc2nc(-c3ccc(Oc4ccc(Cl)cc4)cc3)[nH]c2c1
Potency [6]: 0.769 µM (active)
Potency [8]: inactive
Potency (CRL-7250): inactive

Cc1c(C)n(Cc2ccc(-c3ccccc3C(=O)O)cc2)c2ccc(C(=O)N[C@@H](C)c3ccc([N+](=O)[O-])cc3)cc12
Potency [8]: 4.85 µM (active)
Potency (CRL-7250): inactive

CCCSc1nc(N[C@@H]2C[C@H]2c2ccc(F)c(F)c2)c2nnn([C@@H]3C[C@H](OCCO)[C@@H](O)[C@H]3O)c2n1
outcome [1]: inactive
Potency [2]: inactive
outcome [3]: inactive
Potency [4]: inactive
Potency (CRL-7250): inactive

CN(C)CCOc1cc(-c2cn[nH]c2)ccc1NC(=O)C1COc2ccccc2O1 (configuration not stated)
Potency [7]: 27.3 µM (active)
Potency [4]: inactive
activity change, negative = inhibition [5]: -42.9%
Potency (CRL-7250): inactive

NC1=N[C@@]2(c3cc(NC(=O)c4ccc(F)cn4)ccc3F)COC[C@@H]2CS1
Potency [6]: 17.2 µM (active)
Potency [7]: 19.3 µM (active)
Potency (CRL-7250): inactive

CC[C@H](NC(=O)[C@H](C)NC)C(=O)N1C[C@@H](O)C[C@H]1Cc1c(-c2[nH]c3cc(F)ccc3c2C[C@H]2C[C@H](O)CN2C(=O)[C@H](CC)NC(=O)[C@H](C)NC)[nH]c2cc(F)ccc12
Potency [6]: 6.85 µM (active)
Potency [7]: 3.85 µM (active)
Potency [8]: 7.69 µM (active)
Potency (CRL-7250): inactive
